Source: PubChem BioAssay (National Center for Advancing Translational Sciences (NCATS))
A selection: hits, their analogues and other compounds. The true share with any hit is near 19%.
IL-1B inflam inh = qHTS for Inhibitors of Inflammasome Signaling: IL-1-beta AlphaLISA Primary Screen | THP-1 LPS/ATP IL-1B secretion, AlphaLISA, 16 h; stronger effect = lower value | activity change, % at 57.5 µM | 4.7% of 360,000 active; in the data active means activity change below about -50%; inconclusive means mostly about -30% to -49%; further: on the % scale 0 is the no-effect control and ±100 the full control effect
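Secreted IL-1B measured by AlphaLISA bead assay after 16 h compound exposure of THP-1 cells; compounds (final up to 57.5 uM) added 1 h before LPS (250 ng/mL) and ATP (1.25 mM) stimulation; lower signal means less secretion.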
MCF10A rereplic = A quantitative high throughput screen for small molecules that induce DNA re-replication in MCF 10a normal breast cells. MCF 10A DNA re-replication, Hoechst nuclear intensity, 48 h. Potency, µM (titrated, usually from 46.1 µM), without a hit: at the highest dose activity, positive = re-replication, most hits filed as activators. 2.9% of 350,000 active; further: potency means the concentration at half of the fitted maximal effect; % of control where 0% means no effect; nearly all actives have a fitted effect of over 50% in size
TDP1 cell noCPT = qHTS for Inhibitors of human tyrosyl-DNA phosphodiesterase 1 (TDP1): qHTS in cells in absence of CPT | DT40 Tdp1-/- hTDP1 cells, no CPT, ATP luminescence, 48 h | Potency, µM (highest dose often 46.2 µM), for the others: top-dose activity change, negative = growth inhibition, usual class: inhibitors | 15% of 420,000 active | AID 686978, 2013; further: potency means the concentration at half of the fitted maximal effect; on the % scale 0 is the no-effect control and ±100 the full control effect; nearly all actives have a fitted effect of over 55% in size
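Readout: luminescence from CellTiter-Glo after 30 min in the dark at RT. Cells: DT40 Tdp1-/- with stable hTDP1, 400/well. Exposure: compounds alone, ≥48 hr, 37 °C.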
BCR signal inh = qHTS Assay to Find Inhibitors of Chronic Active B-Cell Receptor Signaling | ABC-DLBCL IkBa-CBG/CBR reporter, luminescence ratio, 4 h | 0.05% of 340,000 active | Potency, µM (top dose mostly 46.1 µM), for inactives: at the highest dose activity change, negative = inhibition, actives largely listed as inhibitors; active means well fitted inhibition curve with a large enough effect in the signal ratio, with a control signal flat, not every such curve was filed as active; inconclusive means small, poorly fitted or top-dose-only effect, or effect the other way, or a change in a side signal; the % refers to the signal ratio;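 further: potency means the concentration at half of the fitted maximal effect; plate controls were basal doxycycline-induced cells for no effect and cells given 10 µM MG132 for full effect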
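Cell line TMD8 (human ABC DLBCL), stably expressing tet-inducible CBG68-IkBa fusion and CBR; IMDM/0.5% FBS; cpd up to 46 uM; dox induction, 4 h, 37C/5% CO2; dual luminescence; green/red ratio; MG132 control.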
SW480 rerep = A quantitative high throughput screen for small molecules that induce DNA re-replication in SW480 colon adenocarcinoma cells; SW480 DNA re-replication, Hoechst DNA content imaging, 48 h; Potency, µM (series often up to 46.1 µM), inactives show top-dose re-replication activation, hits mostly activators; 1.8% of 340,000 active; AID 624297, 2012; further: potency means the concentration at half of the fitted maximal effect; % of control where 0% means no effect; nearly all actives have a fitted effect of over 55% in size
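Quantitative HTS format with DMSO vehicle controls; 48 hr drug incubation at 37 C, then 40 min Hoechst staining and scanning imager measurement at 405 nm excitation.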
DT40 TDP1 CPT = qHTS for Inhibitors of human tyrosyl-DNA phosphodiesterase 1 (TDP1): qHTS in cells in presence of CPT. chicken DT40 Tdp1-/-;hTDP1 cells + 20 nM CPT, ATP luminescence, 48 h. Potency, µM (doses to about 46.2 µM), for the others: at the highest dose activity change, negative = growth inhibition, hits mostly inhibitors. AID 686979, 2013. 12% of 420,000 active; further: potency means the concentration at half of the fitted maximal effect; on the % scale 0 is the no-effect control and ±100 the full control effect; nearly all actives have a fitted effect of over 55% in size
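Chicken DT40 Tdp1-/- cells stably complemented with human TDP1 were seeded at 400 cells/well in medium containing 20 nM camptothecin, exposed to pin-transferred compounds, and grown at 37 °C for at least 48 hr. Viability was read as ATP luminescence.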
The depositor's hits bear a star; i = inactive; u = inconclusive; x = no result given; [ ] = another dose, or the depositor's remark. Unless noted, the call rests on the fitted dose curve; in most records, active means well fitted curve in the direction sought with a large enough effect; inconclusive means small, poorly fitted or top-dose-only effect, or another doubt; inactive means no such curve, though single readings can be large; an effect the other way counts as inactive or inconclusive.

SMILES	IL-1B inflam inh	MCF10A rereplic	TDP1 cell noCPT	BCR signal inh	SW480 rerep	DT40 TDP1 CPT
CC(=O)c1cccc(NC(=O)c2sc(-n3nc(C)c(Cc4ccc5c(c4)OCO5)c3C)nc2C)c1	x	x	14.6µM*	x	x	14.6µM*
O=C(CSc1nc2ccccc2s1)Nc1ccc2c(c1)oc1ccccc12	0.0	22.3%	1.4%	19.5%	7.1%	-7.4%
CCOc1ccccc1N(C)C(=O)C1CCCN(c2ncnc3onc(-c4ccc(F)cc4)c23)C1 (stereo unspecified)	x	x	8.2µM*	x	x	11.6µM*
CN(Cc1ccccc1)C(=O)[C@@H]1CCCN1C(=O)[C@@H]1CCCN1C(=O)OC(C)(C)C	0.0	x	-27.8%	x	x	-21.8%
Nc1ccn(C2OC(CCl)C(O)C2O)c(=O)n1 (stereo unspecified)	20.6	x	3.66µM*	x	x	2.59µM*
S=c1[nH]c(=S)c2[nH]cnc2[nH]1	x	x	5.9%	x	x	-1.5%
CCOC(=O)[C@]12CCC=C1N(CCC1=CCCCC1)C(=O)[C@H](CC(=O)N1CCN(C(=O)c3ccco3)CC1)C2	-3.0	x	u	x	x	u
Cc1cccc(NC(=O)c2nc[nH]c2C(=O)N[C@@H](Cc2ccccc2)C(=O)OC(C)(C)C)c1	-57.7*	3.66µM*	u	u	-8.4%	u
C=CCOc1ccc(C2=NO[C@@H]3[C@@H]4C[C@@H]([C@H]5C(=O)N(C)C(=O)[C@@H]45)[C@H]23)cc1	13.2	13.0%	-17.7%	u	4.6%	-20.1%
CCOC(=O)CN(c1sc(C)c(C)c1C(=O)OCC)S(=O)(=O)c1ccc(C)cc1	-5.3	x	14.6µM*	x	x	u
COc1cc2c(=O)[nH]c3cc([N+](=O)[O-])ccc3c2cc1[N+](=O)[O-]	4.7	x	6.51µM*	x	x	8.2µM*
O=C[C@H](O)[C@@H](O)[C@H](O[C@H]1O[C@H](CO)[C@@H](O[C@H]2O[C@H](CO)[C@@H](O)[C@H](O)[C@H]2O)[C@H](O)[C@H]1O)[C@H](O)CO	x	x	-1.8%	x	x	-6.3%
CCCOc1cccc(C2c3c(oc4ccc(F)cc4c3=O)C(=O)N2CCc2ccc(OC)cc2)c1 (stereo unspecified)	x	x	u	x	x	-26.2%
Cc1cc(NC(=O)CSc2ccc(-c3nc4cc(C)c(C)cc4[nH]3)cn2)no1	94.8	0.184µM*	u	u	u	u
Cc1[nH]n(C)c(=O)c1[N+](=O)[O-]	-0.5	u	12.5%	-3.2%	-10.1%	0.6%
CC(=O)Nc1cc(-c2cccc(NS(C)(=O)=O)c2)cn2c(-c3cccc(C(F)(F)F)c3)cnc12	0.0	x	18.4µM*	x	x	18.4µM*
COc1ccc(OCC(=O)Nc2ccc(S(=O)(=O)N(C)c3ccccc3)cc2)cc1	-3.8	1.9%	0.0%	-8.9%	2.5%	-12.8%
NC(=O)N[C@@H](CCC(=O)O)C(=O)O	x	x	-7.2%	x	x	0.6%
Cc1c(C(=O)N2CCN(c3ccccc3)CC2)sc2ncnc(N3CCC(C)CC3)c12	x	x	x	2.9%	x	x
O=C1N=c2ccccc2=C1c1c(O)n(-c2cccc(F)c2)[nH]c1=O	-2.7	u	u	u	-2.8%	20.6µM*
O=C(N/N=C/c1cccc(O)c1)c1ccccc1O	-15.4	-0.1%	0.9%	u	3.2%	2.3%
O=C(NCCc1cccnc1)c1cc(COc2ccc(F)cc2Cl)on1	-21.4	11.8%	u	u	12.4%	u
COCc1cc(C)nc(OCC(=O)N/N=C/c2ccccc2)c1C#N	-18.0	0.1%	7.4%	3.1%	-6.5%	6.1%
CC(/C=N/NC(=O)CSc1ccccn1)=C\c1ccc(C(C)C)cc1	4.3	u	10.3µM*	2.2%	u	u
Cc1cc(Cl)ccc1OCC(=O)OCC(=O)N1CCC(C(N)=O)CC1	4.9	-7.9%	19.6%	-0.2%	4.0%	-6.7%
SMILES	IL-1B inflam inh	MCF10A rereplic	TDP1 cell noCPT	BCR signal inh	SW480 rerep	DT40 TDP1 CPT
CCOCCCNC(=O)c1cc2c(=O)n3cccc(C)c3nc2n1C	11.2	u	0.82µM*	u	0.651µM*	0.581µM*
O=C(c1cnn(-c2nccc(-c3ccccc3C(F)(F)F)n2)c1C1CC1)N1CCN(CCO)CC1	x	x	-15.8%	x	x	-11.5%[9.04 µM]
COc1ccccc1OCC(=O)Nc1ccc(N2CCCCC2)cc1	-1.6	9.5%	-24.3%	u	1.5%	u
NC(=S)N/N=C/c1ccc(-c2cc(Cl)ccc2Cl)o1	52.0	-0.4%	3.26µM*	u	-2.9%	2.59µM*
O=C1CCCC2=C1C(c1ccc(O)cc1)c1c(ccc3ccccc13)N2 (stereo unspecified)	-17.3	16.4µM*	-21.7%	-9.5%	u	u
CCC(=O)N1CCN(c2ccc(NC(=O)COc3ccccc3Cl)cc2)CC1	-55.3*	1.1%	25.9µM*	5.8%	-7.0%	16.4µM*
CC(Nc1nc(-c2ccc(F)cc2)cs1)c1nc2cc(C(F)(F)F)ccc2n1CCCO (stereo unspecified)	-28.9	u	16.4µM*	x	19.0%	u
CCc1c(C)nc2c(-c3ccccc3)c[nH]n2c1=O	10.5	-4.1%	u	-3.0%	-0.5%	u
CCN(CC)S(=O)(=O)c1ccc(NC(=O)c2cc(-c3cccs3)nc3ccccc23)cc1	-6.9	u	u	6.0%	4.7%	u
Cn1nnc2c(NCc3ccco3)ncnc21	x	x	-18.3%	x	x	-21.0%
O=C(/C=C/c1ccc(-c2ccccc2)o1)c1ccccc1	-99.4*	u	u	u	3.1%	u
CCOC(=O)C1CCN(C(=O)C2c3ccccc3C(=O)N(C)C2c2ccc(OC)cc2)CC1 (stereo unspecified)	21.0	5.6%	u	u	-12.3%	u
CCOc1ccc(NC(=S)N2CCC(NC(=O)c3ccccc3C)CC2)cc1	-0.1	-4.6%	-16.2%	0.0%	-6.4%	-1.4%
COc1cccc(-c2nnc(SCC(=O)N3CC(C)CC(C)C3)o2)c1 (stereo unspecified)	-29.5	u	20.6µM*	29.5%	3.3%	u
